{"source": "PubChem BioAssay (NCATS)", "note": "Inconclusive results are not listed. A call without a number means that no potency is given here. Activity calls are given as the source filed them. Calls follow the shape of the dose curve; as a rule, active = well fitted inhibition curve with a large enough effect; inconclusive = small, poorly fitted or top-dose-only effect; inactive = flat fitted curve, though single readings scatter.", "data": [{"test": "P-glycoprotein substrates identified in KB-8-5-11 adenocarcinoma cell line, qHTS therapeutic library screen (AID 1346987); also: nearly all actives have a fitted effect of over 65% in size; also: potency is read from the fitted curve at half-maximal effect", "conditions": "KB-8-5-11 (P-gp overexpressing) viability, CellTiter-Glo, 72 h; series mostly up to 44.5 µM", "in_short": "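Steps: plate 500 KB-8-5-11 cells/well in DMEM + 10% FCS (colchicine removed); pin compounds in dose-response; incubate 72 h, 37 degree C, 5% CO2; add CellTiter-Glo, 5 min; read luminescence.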", "values": [{"compound": "C=C(C(=O)OC[C@H]1O[C@@H](OC(=O)/C=C/c2ccccc2)[C@H](O)[C@@H](O)[C@@H]1O)C(O)CO", "note": "(stereo partly drawn)", "Potency": "inactive"}, {"compound": "COc1cc2c(Nc3cc(F)c(Cl)c(Cl)c3)ncnc2cc1OCC1CCCN(C)CCC1", "Potency": "16.4 µM (active)"}, {"compound": "C[C@H]1[C@H](/C=C/c2ccc(-c3ccccc3C#N)cn2)[C@@H]2[C@@H](C)OC(=O)[C@@H]2C[C@@H]1C", "Potency": "16.4 µM (active)"}, {"compound": "O=C(Nc1ncc([N+](=O)[O-])s1)c1ccccc1O", "Potency": "5.8 µM (active)"}, {"compound": "COc1cc(C#N)ccc1S(=O)(=O)Nc1ccc2c(c1)cc(C)c(=O)n2C", "Potency": "inactive"}, {"compound": "COCC(c1ccc(C(F)(F)F)cc1)N1CCN(C2(C)CCN(C(=O)c3c(C)ncnc3C)CC2)CC1C", "note": "(stereo not drawn)", "Potency": "inactive"}, {"compound": "Cc1ccc(CNc2ncnc3ccc(-c4ccc(CO)o4)cc23)o1", "Potency": "inactive"}, {"compound": "COc1c2c(nc3occc13)C(CC=C(C)C)(OC)C(O)CC2", "note": "(stereo not drawn)", "Potency": "inactive"}, {"compound": "Cc1cc2c(c(=O)o1)C=C1CC[C@H]([C@H](C)Cn3cnc(=N)c4[nH]cnc43)C[C@@H]1O2", "Potency": "inactive"}, {"compound": "O=C(NC1CCN(CCCCC2(C(=O)NCC(F)(F)F)c3ccccc3-c3ccccc32)CC1)c1ccccc1-c1ccc(C(F)(F)F)cc1", "Potency": "20.6 µM (active)"}, {"compound": "C=C[C@@]1(C)C=C2C(=O)C(O)=C3[C@](C)(C(=O)O)CC[C@@H]4C[C@]34[C@]2(O)C(=O)C1", "Potency": "10.1 µM (active)"}, {"compound": "CCOc1nc(NC(=O)Cc2cc(OC)ccc2OC)cc(N)c1C#N", "Potency": "inactive"}, {"compound": "Cc1ccc(/C(=C\\CN2CCCC2)c2cccc(/C=C/C(=O)O)n2)cc1", "Potency": "inactive"}, {"compound": "CC(=O)Nc1cccc(-c2csc(Nc3cc(C)ccn3)n2)c1", "Potency": "inactive"}, {"compound": "Cc1cc(F)ccc1-c1nc(NCCN=C(N)NC#N)nc2c1ccc(=O)n2-c1c(F)cccc1F", "Potency": "inactive"}, {"compound": "COc1ccc(CCO[C@@H]2O[C@H](CO[C@H]3OC[C@](O)(CO)[C@H]3O)[C@@H](OC(=O)/C=C/c3ccc(O)c(O)c3)[C@H](O[C@@H]3O[C@@H](C)[C@H](O)[C@@H](O)[C@H]3O)[C@H]2O)cc1OC", "Potency": "inactive"}, {"compound": "CCC/C=C\\C=C/CCc1cc(O)c([C@@H]2O[C@H](CO)[C@@H](O)[C@H](O)[C@H]2O)c(O)c1C(=O)OC", "Potency": "inactive"}, {"compound": "COc1ccc(NC(=O)c2ccc(C(=N)N(C)C)cc2)c(C(=O)Nc2ccc(Cl)cn2)c1", "Potency": "inactive"}, {"compound": "CC[C@H]1OC(=O)[C@H](C)[C@@H](O[C@H]2C[C@@](C)(OC)[C@@H](O)[C@H](C)O2)[C@H](C)[C@@H](O[C@H]2O[C@H](C)C[C@H](N(C)C)[C@H]2O)[C@](C)(O)C[C@@H](C)C(=O)[C@H](C)[C@@H](O)[C@]1(C)O", "Potency": "inactive"}, {"compound": "COc1ccccc1OCCNCC(O)CCOc1cccc2[nH]c3ccccc3c12", "note": "(stereo not drawn)", "Potency": "18.4 µM (active)"}, {"compound": "COc1cc(N2CCOCC2)ccc1NC(=O)c1csc(-c2cccnc2)n1", "Potency": "11.6 µM (active)"}, {"compound": "CN(C)CC1CCn2c(c(C3=C(c4cn(C)c5ccccc45)C(=O)NC3=O)c3ccccc32)C1", "note": "(stereo not drawn)", "Potency": "16.4 µM (active)"}, {"compound": "O=C(Nc1cccc(C(F)(F)F)c1)Nc1ccc(Br)cc1-c1nn[nH]n1", "Potency": "inactive"}, {"compound": "CCc1c(Cl)c(O)c(Cl)c(O)c1C(=O)O[C@H]1[C@H](O)[C@H](OC)[C@H](OC/C2=C\\C=C\\C[C@H](O)/C(C)=C\\[C@H](CC)[C@@H](O[C@@H]3OC(C)(C)[C@@H](OC(=O)C(C)C)[C@H](O)[C@@H]3O)/C(C)=C/C(C)=C/C[C@@H]([C@@H](C)O)OC2=O)O[C@@H]1C", "Potency": "inactive"}, {"compound": "COC(=O)CC[C@@H](C)C1CCC2C3CCC4C[C@H](OC(C)=O)CCC4(C)C3C[C@H](O)C21C", "note": "(stereo partly drawn)", "Potency": "inactive"}, {"compound": "O=C(c1ccccc1)c1c(O)cc(O)cc1O[C@@H]1O[C@H](CO)[C@@H](O)[C@H](O)[C@H]1O", "Potency": "inactive"}, {"compound": "O=C1C(Cc2ccc(O)cc2)N2C(=O)CCN(C(=O)NCc3ccccc3)C2CN1Cc1cccc2ccccc12", "note": "(stereo not drawn)", "Potency": "inactive"}, {"compound": "COc1ccc2cc(-c3cc(-c4cc(Cl)cc(Cl)c4)nn3C(C)c3ccc(C(=O)NCCC(=O)O)cc3)ccc2c1", "note": "(stereo not drawn)", "Potency": "inactive"}, {"compound": "Cc1ccc(C(C)C)c(O[C@@H]2O[C@H](CO)[C@@H](O)[C@H](O)[C@H]2O)c1", "Potency": "inactive"}, {"compound": "CC(=O)OC1CC2(C)C(CCC(C)C23Cc2c(O)cc(CO)c(C=O)c2O3)C(C)(C)C1O", "note": "(stereo not drawn)", "Potency": "inactive"}, {"compound": "Cn1c(CO)c(-c2ccccc2)c2cc([N+](=O)[O-])ccc21", "Potency": "inactive"}, {"compound": "C/C(=C\\CO[C@@H]1O[C@H](CO[C@H]2OC[C@](O)(CO)[C@H]2O)[C@@H](O)[C@H](O)[C@H]1O)C(C)(C)O", "Potency": "inactive"}, {"compound": "Cn1cc(-c2ccc(S(=O)(=O)n3ccc(/C=C/C(=O)Nc4ccccc4N)c3)cc2)cn1", "Potency": "2.59 µM (active)"}, {"compound": "CC(=O)O[C@@H]1C[C@@]23C[C@@]24CC[C@H](O[C@@H]2OC[C@H](O)[C@H](O)[C@H]2O)C(C)(C)[C@@H]4CC[C@H]3[C@]2(C)[C@@H](O)C34O[C@H](C[C@@H](C)[C@@H]3[C@@]12C)[C@@H](C(C)(C)O)O4", "Potency": "inactive"}, {"compound": "O=C(Nc1ccnc(NC(=O)C2CC2)c1)c1c(Cl)cccc1Cl", "Potency": "8.2 µM (active)"}, {"compound": "NS(=O)(=O)c1ccc(NC(=O)Nc2ccc(F)cc2)cc1", "Potency": "inactive"}, {"compound": "FC(F)(F)c1ccc(CNc2ccc(Cc3c[nH]c4ncc(Cl)cc34)cn2)cn1", "Potency": "14.6 µM (active)"}, {"compound": "CC(C)(Cc1ccccc1)NCC(O)c1ccc(O)c(NS(C)(=O)=O)c1", "note": "(stereo not drawn)", "Potency": "inactive"}]}]}
